# Experimental data: PubChem BioAssay AID504332 (National Center for Advancing Translational Sciences (NCATS), 2011)
# About 31,000 (8.9%) of roughly 350,000 compounds were called active. Not shown: some 15% with an inconclusive outcome. The list comes from a sample in which actives are over-represented; it also holds similar structures and randomly drawn compounds. Values without a mark were called inactive. The call rests on the fitted dose curve; in most records, active means well fitted inhibition curve with a large enough effect; inconclusive means small, poorly fitted or top-dose-only effect; inactive means no such curve, though single readings can be large or run the other way.
# Target: Histone-lysine N-methyltransferase EHMT2 (Homo sapiens) (UniProt Q96KQ7)
# Test: qHTS Assay for Inhibitors of Histone Lysine Methyltransferase G9a; further: nearly all actives have a fitted effect of over 75% in size
# Settings: G9a H3K9 monomethylation, AlphaScreen, 2 h; series mostly up to 59 µM; activity, negative = inhibition: at the top concentration
# Excerpt: Methylated lysines, on the N-terminal tails of histone proteins serve as epigenetic markers to recruit factors that can then modify local chromatin structure to lead to functional consequences. G9a and other members of the SUV39 family of the SET domain-containing superfamily of histone lysine methyltransferases (HMT) have been identified to specifically methylate Lys9 of histone H3 (H3K9). G9a catalyzes the mono- and di-methylation of H3K9 in mammalian euchromatic regions, where the resulting H3K9me2 is indicative of transcriptional repression. […] The inhibition of G9a will result in transcriptional activation and work synergistically with DNA methyltransferase and histone deacetylase inhibitors, to kill cancer cells. This qHTS assay for identification of G9a inhibitors is a chemiluminescence based AlphaScreen (PerkinElmer). Methylation of biotinylated-histone peptide is measured through specific antibody-based detection, in conjunction with streptavidin-coated donor and anti-IgG antibody-coated acceptor beads. The method is particularly well suited for detection of inhibitors acting by the desired histone peptide competitive mechanism and is applicable to testing other HMTs. Although AlphaScreen has significant advantages with its utility in a variety of epigenetic target assays, the primary screening data provided in this deposition should be used with caution due to the prevalence of screening artifacts. An AlphaScreen counterscreen is highly recommended to be run against any putative actives to eliminate non specific artifacts. Alternatively, one can use other AlphaScreen assays in PubChem to filter out promiscuous hits. Quinn et al. A chemiluminescence-based method for identification of histone lysine methyltransferase inhibitors. Mol Biosyst 6(5): 782-8. 2010. PMID: 20567762 [2] Baell,Holloway. New substructure filters for removal of pan assay interference compounds (PAINS) from screening libraries and for their exclusion in bioassays. J Med Chem. 53(7):2719-40. 2010. PMID: 20131845 NIH Molecular Libraries Probe Production Network [MLPCN] NIH Chemical Genomics Center [NCGC] Structural Genomics Consortium (SGC) NIH Grant: 5U54 MH084681-02
# To each well of a 1,536w plate, 2ul of HMT enzyme (final 20nM) were added, using a nanoliter dispenser. The G9a- and GLP-inhibitor BIX-01294 (CID: 25150857) are used as an intraplate control, with a 16-point titration in duplicate. A Kalypsys pin-tool transferred 23nl of library compound solution in DMSO to each well. Following a 15 min incubation of enzyme with compounds at room temperature, 1ul mixture of b-H3K9 peptide substrate (final 500nM) and SAM cofactor (final 20uM) were added. Reactions were allowed to proceed at room temperature for 2 hours. Methylated b-H3K9 peptide product was detected with 0.5 ug/mL rabbit polyclonal anti-monomethyl histone H3K9 antibody (Abcam Inc., Cambridge, MA) and 20 ug/mL each streptavidin-coated donor and anti-rabbit IgG acceptor AlphaScreen beads. Antibody and beads were added in a 1ul dispense, for a final volume of 4ul, and plates were incubated, protected from the light, for 10 min at room temperature. Microplates were then read on an EnVision multilabel plate reader using the 1,536 plate HTS AlphaScreen aperture (excitation time 80 ms, measurement time 240 ms).
# On the % scale 0 is the no-effect control and ±100 the full control effect; potency means the concentration at half of the fitted maximal effect.
# Sequence of Histone-lysine N-methyltransferase EHMT2 (Homo sapiens) (Q96KQ7 913-1193 limits assumed): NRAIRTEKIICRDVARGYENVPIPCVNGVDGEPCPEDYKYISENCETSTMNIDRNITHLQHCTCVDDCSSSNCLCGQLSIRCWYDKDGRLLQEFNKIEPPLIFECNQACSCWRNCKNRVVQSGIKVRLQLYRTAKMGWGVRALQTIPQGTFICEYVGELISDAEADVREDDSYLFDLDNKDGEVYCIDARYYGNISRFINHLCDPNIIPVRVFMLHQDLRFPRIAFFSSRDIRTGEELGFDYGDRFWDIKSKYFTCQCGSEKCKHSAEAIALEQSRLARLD
SMILES,Potency,"activity, negative = inhibition"
CC(NCC(=O)Nc1ccccc1C(=O)NC1CC1)c1ccccc1Cl (stereo not drawn),–,3.45% [at 12.7 µM]
CCc1ccc(C2CC(=O)c3c([nH]c(C(=O)OCc4ccc(C)cc4)c3C)C2)cc1 (stereo not drawn),–,-1.01%
Cc1cc(F)ccc1S(=O)(=O)Nc1ccc(C(=O)N(C)Cc2ccco2)cc1,–,23.8% [at 2.33 µM]
c1ccc2c(c1)CCc1snnc1-2,–,-5.46% [at 0.501 µM]
O=S(=O)(Nc1cc(S(=O)(=O)N2CCOCC2)ccc1N1CCCC1)c1cccs1,20 µM (active),–
O=C(O)c1ccccc1NC(=S)NC(NC(=O)c1ccccc1[N+](=O)[O-])C(Cl)(Cl)Cl (stereo not drawn),12.6 µM (active),–
Cc1ccc(OCC(O)CN2CCN(CC(O)COc3ccc(C)cc3Cl)CC2)c(Cl)c1 (stereo not drawn),–,23.1% [at 102 µM]
CSc1ccccc1C(=O)OCC(=O)N1CCN(C(C)=O)CC1,–,-3.84% [at 12.7 µM]
CC(C)S(=O)(=O)c1oc(-c2ccc(F)cc2)nc1S(=O)(=O)c1ccc(F)cc1,–,-38.5%
O=C1OC(/C=C/c2ccccc2)=NC/1=C/c1ccco1,–,-5.86%
CC(OC(=O)c1ccc2ccccc2n1)C(=O)c1ccccc1 (stereo not drawn),–,27.2% [at 102 µM]
COc1cccc(CNC(=O)c2cc(=O)[nH]c3ccc(S(=O)(=O)N4CCCCC4)cc23)c1,–,-2.46%
CCOc1cccc(-c2nnc(SCC(=O)NC3CC3)n2C)c1,–,-2.25% [at 102 µM]
O=C(Nc1ccccc1F)c1ccc2c(c1)OCO2,–,-7.42% [at 0.501 µM]
CCOC(=O)c1nn(-c2cccc(C)c2)cc1C(=O)c1ccccc1,–,-45.6% [at 2.33 µM]
CCCCN(C(=O)CSCC(=O)Nc1ccc(OC)cc1)c1c(N)n(CCC)c(=O)[nH]c1=O,–,19.8% [at 2.33 µM]
CO[C@H]1[C@@H]2C=CO[C@@H](O[C@H]3O[C@@H](CO)[C@H](O)[C@@H](O)[C@@H]3O)[C@@H]2[C@@]2(CO)O[C@@H]12,–,-4.51% [at 2.33 µM]
COC(=O)C1=C(C(=O)OC)C(c2cc([N+](=O)[O-])ccc2O)c2sc(=O)[nH]c2S1 (stereo not drawn),44.7 µM (active),–
CN1C(C(=O)NCC2CC2)CC2Cn3c(nc4ccccc43)C21 (stereo not drawn),–,2.03% [at 2.33 µM]
COc1ccc(CCNC(=O)Cn2c(=O)cc(C(F)(F)F)c3c(C)nn(C)c32)c(OC)c1,–,2.52%
CCC(=O)N1c2ccc(S(=O)(=O)NCc3ccco3)cc2CC1C (stereo not drawn),–,-12.6%
CCOc1ccc2[nH]c(=O)c(C(c3nnnn3CCOC)N3CCOCC3)cc2c1 (stereo not drawn),–,8.47% [at 2.33 µM]
Cc1cccc(N2C(=O)SC(N(CC(=O)O)c3cccc(C)c3)C2=O)c1 (stereo not drawn),–,-87.4% [at 102 µM]
Cc1cccc(-c2oc3ccc(-c4ccc5c(c4)OCO5)cc3c2C#Cc2cncn2C)c1,–,7.97% [at 0.501 µM]

SMILES,Potency,"activity, negative = inhibition"
Cc1cccc(OCC(=O)N(Cc2ccc(C(C)C)cc2)Cc2ccco2)c1C,–,92.4%
O=C(CSc1nnc(-c2ccco2)n1-c1ccccc1)NCCc1ccccc1,–,21.7%
CCc1ccc(S(=O)(=O)Nc2cc3c(cc2N2CCCCC2)n(C)c(=O)c(=O)n3C)cc1,44.7 µM (active),–
CC(C)N(Cc1ccccc1)C(=O)COC(=O)c1ccccc1SCC(=O)N1CCCC1,–,-46.5% [at 0.501 µM]
CC(C)c1ccc(S(=O)(=O)N2CCN(C(C)C(=O)NC3CCCC3)CC2)cc1 (stereo not drawn),–,-7.57% [at 2.33 µM]
COc1ccc(CCNC(=O)CCCCn2c(=O)c3ccccc3n(Cc3ccccc3C)c2=O)cc1OC,–,-0.422%
COCCn1c(SCC(=O)c2cc(C)ccc2C)nc2cc(C(=O)NC3CCCC3)ccc2c1=O,–,-6.47%
COc1cccc(CNC(=O)c2ccc3c(c2)sc2nc(-c4cccc(OC)c4)cn23)c1,–,-1.93%
Cc1oc2cc([N+](=O)[O-])c(O)c([N+](=O)[O-])c2c1C(=O)c1ccc(Br)cc1,17.8 µM (active),–
COC(=O)c1cccc(Cn2nnc3sc4c(c3c2=O)CCC(C(C)(C)C)C4)c1 (stereo not drawn),–,-31.9%
COc1ccc(-c2nc(Cn3c(=O)cc(C)c4c(C)nn(-c5ccccc5)c43)c(C)o2)c(OC)c1,–,-47.2%
Cc1cccc(N2C(=O)SC(SC(=Nc3ccccc3)Nc3ccccc3)C2=O)c1 (stereo not drawn),3.55 µM (active),–
O=C1CC(c2ccc(F)cc2F)c2cc3c(cc2N1)OCO3 (stereo not drawn),–,-32.1%
Cc1cc([N+](=O)[O-])c(N2CCC[C@@H]2C(=O)O)c([N+](=O)[O-])c1,–,9.82%
CCC(CC)c1nnc(NS(=O)(=O)Cc2ccccc2)s1,5.01 µM (active),–
CC(=O)Nc1ccc(-c2csc(NC(=O)Nc3ccccc3)n2)cc1,44.7 µM (active),–
CCOc1ccc(CN2CCCN(C)CC2)cc1,10 µM (active),–
CCCn1c(C)cc(-c2csc(NC(=O)CCc3nc4ccccc4c(=O)[nH]3)n2)c1C,25.1 µM (active),–
O=C(COC(=O)c1ccccc1Cl)NC1CCCCCCC1,–,6.1% [at 0.501 µM]
COc1cc(/C=N/NC(=O)c2cccnc2)ccc1OC(=O)c1cccc(Br)c1,–,40.7% [at 102 µM]
COC(=O)C1=NN(c2ccccc2)C2C(=O)N(c3ccccc3OC)C(=O)C12 (stereo not drawn),–,-8.07%
Cn1c(-c2sc3cc(C(F)(F)F)cnc3c2-c2ccccc2)n[nH]c1=S,2.24 µM (active),–
N#CC1=C(N)Oc2n[nH]c(CSc3ccccc3)c2C12C(=O)Nc1ccccc12 (stereo not drawn),–,-4.68%
O=C(C1COc2ccccc2O1)N(Cc1cccnc1)c1nc2c(F)cc(F)cc2s1 (stereo not drawn),–,-4.58%
